Only some compounds are listed: those with a hit (about 2% of all), similar ones and a draw of the others.
TDP43 rescue = rescues yeast growth from TDP-43 toxicity | hit rate 1.8% among 410,000 | TDP-43 expressing yeast growth rescue, BacTiter-Glo, 24 h | Potency, µM (titrated, usually from 46.1 µM), most hits filed as activators; further: nearly all actives have a fitted effect of over 50% in size
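Galactose-induced TDP-43 yeast, OD600=0.02, compound pinned; 24 hr, 30 deg C; BacTiter-Glo luminescence for growth. Inhibitors of TDP-43 toxicity read as activators.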
FUS yeast rescue = rescues growth of FUS-expressing yeast | Potency, µM (titrated, usually from 76.6 µM), actives largely listed as activators | hit rate 0.24% among 390,000 | S. cerevisiae FUS-expressing, growth rescue, OD600, 24 h | AID 1347120; further: nearly all actives have a fitted effect of over 55% in size
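Cultures pregrown in 2.5% raffinose medium are shifted to minimal medium containing 2% galactose to express toxic FUS. Compounds are tested at several concentrations. After 24hr at 30C, growth is quantified at 600 nm absorbance.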
Abeta yeast res = restores growth of yeast expressing A-beta42 peptide | yeast expressing A-beta42, growth rescue, OD600, 48 h; response scale: 0% DMSO, 100% iron-clioquinol control | Potency, µM (series often up to 46.1 µM), actives largely listed as activators | hit rate 0.063% among 410,000 | AID 1347071; further: nearly all actives have a fitted effect of over 55% in size
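Yeast growth medium received pinned compounds, then yeast cells expressing toxic A-beta were added; plates incubated at 30 C for 48 hr. Growth read as absorbance at 600 nm, normalized to DMSO and equimolar FeCl3 plus clioquinol controls.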
aSyn yeast inh = inhibitors of alpha-synuclein toxicity in yeast; Yeast expressing alpha-synuclein, growth rescue, BacTiter-Glo, 24 h; AID 652106; hit rate 0.14% among 370,000; Potency, µM (series often up to 46.1 µM), actives largely listed as activators; further: nearly all actives have a fitted effect of over 65% in size
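Galactose-induced alpha-syn yeast (OD600=0.02, raffinose-pregrown) + pinned cpd, 24 hr, 30 deg C; growth by BacTiter-Glo luminescence. Growth restoration scores as activation.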
MBNL1-CUG inh = blocks human MBNL1 binding to CUG repeat RNA; Q9NR56; TR-FRET MBNL1-His/biotin-(CUG)12 binding, 665/545 ratio; hit rate 0.036% among 280,000; Potency, µM (series often up to 57.5 µM), most hits filed as inhibitors; active means well fitted inhibition curve with a large enough effect in the signal ratio, with a control signal flat, not every such curve was filed as active; inconclusive means small, poorly fitted or top-dose-only effect, or effect the other way, or a change in a side signal; inactive means no such curve, though single readings can be large or run the other way; the % refers to the signal ratio
Target sequence (Q9NR56 whole entry, looked up): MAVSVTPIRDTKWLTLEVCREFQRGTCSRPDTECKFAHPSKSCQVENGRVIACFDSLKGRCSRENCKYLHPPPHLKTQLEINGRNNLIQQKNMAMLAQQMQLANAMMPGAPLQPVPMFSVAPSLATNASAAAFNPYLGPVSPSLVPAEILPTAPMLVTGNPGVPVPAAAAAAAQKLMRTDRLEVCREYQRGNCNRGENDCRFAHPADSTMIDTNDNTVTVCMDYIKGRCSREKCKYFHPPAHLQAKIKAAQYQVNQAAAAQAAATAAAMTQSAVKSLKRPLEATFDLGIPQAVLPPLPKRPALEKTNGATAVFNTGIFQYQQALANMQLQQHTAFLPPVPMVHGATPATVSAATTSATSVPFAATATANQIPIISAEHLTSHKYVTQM
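TR-FRET between His-tagged MBNL1 and biotin-(CUG)12 RNA, detected with Tb anti-His antibody (0.055 ng/ul) and streptavidin-XL665 (5 nM), 60 min at room temperature. Compounds titrated 92 nM to 58 uM; 665/545 nm ratio normalized to buffer and complex controls.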
GRP78 ERSR act = induces the endoplasmic reticulum stress response in human glioma cells; U87-MG GRP78 promoter luciferase reporter, 16 h; Potency, µM, usual class: activators; hit rate 0.02% among 420,000; AID 602332; further: series mostly up to about 76 µM; nearly all actives have a fitted effect of over 35% in size
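ERSR induction read as luciferase luminescence (Bright-Glo, 10 min at room temperature) in stably transfected human U87-MG glioma cells exposed to compounds for 16 h, using GRP78 as sensor.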
A number is an active result; ! = not active in a repeat. Unless noted, the call rests on the fitted dose curve; in most records, active means well fitted curve in the direction sought with a large enough effect; inconclusive means small, poorly fitted or top-dose-only effect, or another doubt; inactive means no such curve, though single readings can be large; an effect the other way counts as inactive or inconclusive.

How did O=C(COc1ccc(Cl)cc1Cl)OCC(=O)c1ccc[nH]1 do in these assays?
TDP43 rescue: inactive; FUS yeast rescue: inactive; Abeta yeast res: inactive; aSyn yeast inh: inactive; GRP78 ERSR act: inactive

How did CC1(C)Oc2ccc(NC(=O)C3COc4ccccc4O3)cc2O1 (configuration not stated) do in these assays?
TDP43 rescue: 10µM; FUS yeast rescue: inactive; Abeta yeast res: inactive; aSyn yeast inh: inactive; MBNL1-CUG inh: inactive; GRP78 ERSR act: inactive

How did O=C(CSc1nc2ccc(Cl)cc2o1)NCc1ccc2c(c1)OCO2 do in these assays?
TDP43 rescue: inconclusive; FUS yeast rescue: inactive; Abeta yeast res: inactive; aSyn yeast inh: inactive; MBNL1-CUG inh: inactive; GRP78 ERSR act: inactive

What do the screens show for `NC(=S)Cc1nc(-c2ccc(Cl)cc2)cs1`?
TDP43 rescue: inconclusive; FUS yeast rescue: inactive; Abeta yeast res: 6.3µM; aSyn yeast inh: inactive; GRP78 ERSR act: inactive

How did COc1ccc(C(=O)C[n+]2ccc3c(c2)nc(Cc2ccccc2)n3C)cc1 do in these assays?
FUS yeast rescue: inactive

What do the screens show for `O=C([C@@H]1C[C@H]1c1ccccc1)N1CC[C@H]2[C@H](CCCN2Cc2cc(F)cc(F)c2)C1`?
FUS yeast rescue: inactive

How did NC(=O)Cc1nc(-c2ccc(F)cc2)cs1 do in these assays?
TDP43 rescue: inactive; FUS yeast rescue: inactive; Abeta yeast res: inactive; aSyn yeast inh: inactive; MBNL1-CUG inh: inactive; GRP78 ERSR act: inactive

What do the screens show for `CN1CC=C(c2ccccc2)N(c2ccc(Br)cc2)C1=O`?
FUS yeast rescue: inactive

Results for Cc1ccc(-c2nc3ccccc3c(=O)n2O)cc1 ?
TDP43 rescue: inactive; FUS yeast rescue: inactive; Abeta yeast res: inactive; aSyn yeast inh: 20µM; MBNL1-CUG inh: inactive; GRP78 ERSR act: inactive

How did Cc1cnc2c3c(cc(Cl)c2c1)-c1ccccc1S(=O)(=O)N3 do in these assays?
aSyn yeast inh: inconclusive; GRP78 ERSR act: inactive

How did CN(C)CC(C)(O)c1ccc2c(c1)CN(Cc1cn(C)c3ccccc13)CCO2 (configuration not stated) do in these assays?
GRP78 ERSR act: inactive

Results for COc1ccc(OC)c(C2=NS(=O)(=O)N(C)C(C(=O)Nc3ccc(F)cc3F)=C2)c1 ?
TDP43 rescue: 35µM!; FUS yeast rescue: inactive; Abeta yeast res: inactive; aSyn yeast inh: inactive; MBNL1-CUG inh: inconclusive; GRP78 ERSR act: inactive

How did CCOC(=O)COc1cc2c(C(=O)OCC)c(C)oc2cc1Br do in these assays?
TDP43 rescue: inactive; FUS yeast rescue: inactive; Abeta yeast res: inactive; aSyn yeast inh: inactive; MBNL1-CUG inh: inconclusive; GRP78 ERSR act: inactive

What do the screens show for `Cc1ccccc1NC(=O)c1cnn(-c2ccccc2)c1C`?
TDP43 rescue: 12.6µM; FUS yeast rescue: inactive; Abeta yeast res: inactive; aSyn yeast inh: inactive; MBNL1-CUG inh: inactive; GRP78 ERSR act: inactive

Results for COc1ccc(C(=O)N2C=Cc3ccccc3C2C#N)cc1 (configuration not stated) ?
TDP43 rescue: 16µM; FUS yeast rescue: inactive; Abeta yeast res: inactive; aSyn yeast inh: inactive; GRP78 ERSR act: inactive

Results for C(=N/Nc1nc(-c2ccccc2)cc(-c2ccccc2)n1)/c1cccnc1 ?
TDP43 rescue: 14.1µM; Abeta yeast res: inactive; aSyn yeast inh: inactive; MBNL1-CUG inh: inactive; GRP78 ERSR act: inactive

Results for CN(C)c1ccc(/C=C/c2cnnc3ccccc23)cc1 ?
aSyn yeast inh: inactive; GRP78 ERSR act: inactive

Results for CCN1CCCC1CNC(=O)c1cnn(-c2nccc(-c3ccc(C)o3)n2)c1C1CC1 (configuration not stated) ?
GRP78 ERSR act: inactive

How did O=C(NCc1cccc(Cl)c1)c1ccc(-n2ccnc2)c2ccoc12 do in these assays?
TDP43 rescue: inactive; FUS yeast rescue: inactive; Abeta yeast res: inactive; aSyn yeast inh: inactive; GRP78 ERSR act: inactive

How did O=C(COC(=O)c1ccc2ncsc2c1)Nc1cc(Cl)ccc1F do in these assays?
TDP43 rescue: 14µM; FUS yeast rescue: inactive; Abeta yeast res: inactive; aSyn yeast inh: inactive; GRP78 ERSR act: inactive

How did CCc1nnc(NC(=O)c2ccc(S(=O)(=O)N(CC)Cc3ccccc3)cc2)o1 do in these assays?
TDP43 rescue: 22µM; FUS yeast rescue: inactive; Abeta yeast res: inconclusive; aSyn yeast inh: 13µM; MBNL1-CUG inh: inactive; GRP78 ERSR act: inactive

How did COc1cc2c(oc(=O)c3cc(C)cc(OC)c32)c2c(C3OC(C)C(O)C(C)(O)C3O)ccc(O)c12 (configuration not stated) do in these assays?
TDP43 rescue: inconclusive; Abeta yeast res: inactive; aSyn yeast inh: 6.3µM; GRP78 ERSR act: inactive

How did Cc1cc(C)nc(Nc2nc3ccccc3s2)n1 do in these assays?
TDP43 rescue: inactive; FUS yeast rescue: inactive; Abeta yeast res: inactive; aSyn yeast inh: inactive; MBNL1-CUG inh: inactive; GRP78 ERSR act: inactive

Results for COc1ccc2c(c1)-c1nc(-n3ncc(C(=O)NC[C@@H]4CCCN5CCCC[C@H]45)c3C)ncc1CC2 ?
GRP78 ERSR act: inactive

What do the screens show for `N#Cc1ccc(-c2ccco2)nc1SCc1ccccc1`?
TDP43 rescue: inactive; FUS yeast rescue: inactive; Abeta yeast res: inactive; aSyn yeast inh: inactive; MBNL1-CUG inh: inactive; GRP78 ERSR act: inactive

How did O=C(Oc1ccc2c(c1)OCO2)C12CC3CC(CC(C3)C1)C2 do in these assays?
TDP43 rescue: inconclusive; FUS yeast rescue: inactive; Abeta yeast res: inactive; aSyn yeast inh: inactive; MBNL1-CUG inh: inconclusive; GRP78 ERSR act: inactive

Results for CC(=O)N1CCc2c(sc3c2c(=O)n(Cc2ccccc2)c(=O)n3Cc2ccccc2Cl)C1 ?
TDP43 rescue: 15.8µM; FUS yeast rescue: inactive; Abeta yeast res: inactive; GRP78 ERSR act: inactive

What do the screens show for `CCCCCCCCN1C(=O)[C@@H](CC(=O)NCc2cccs2)C[C@@]2(C(=O)OC)C1=C[C@H](COCc1ccccc1)O[C@@H]2C`?
FUS yeast rescue: inactive

Results for COc1cc(=O)n2c(c1C(=O)NC(C)c1ccco1)CCN(Cc1cc3ccccc3o1)CC2 (configuration not stated) ?
GRP78 ERSR act: inactive

Results for CCCCCc1ccc(C2=NNC(=O)CC2)cc1 ?
TDP43 rescue: 12.6µM; FUS yeast rescue: inactive; Abeta yeast res: inactive; aSyn yeast inh: inactive; MBNL1-CUG inh: inactive; GRP78 ERSR act: inactive

How did Cc1onc(-c2ccccc2)c1-c1ccnc(N)n1 do in these assays?
TDP43 rescue: inactive; FUS yeast rescue: inactive; Abeta yeast res: inactive; aSyn yeast inh: inconclusive; MBNL1-CUG inh: inactive; GRP78 ERSR act: inactive

What do the screens show for `Cc1cc(C(=O)Nc2ccc(Nc3ccccc3)cc2)ccc1[N+](=O)[O-]`?
TDP43 rescue: 13µM; FUS yeast rescue: inactive; Abeta yeast res: inactive; aSyn yeast inh: inactive; MBNL1-CUG inh: inactive; GRP78 ERSR act: inactive

What do the screens show for `COc1ccc(C(=O)N2N=C(c3cccs3)CC2c2ccccc2O)cc1` (configuration not stated)?
TDP43 rescue: inactive; FUS yeast rescue: inactive; Abeta yeast res: inactive; aSyn yeast inh: 18µM; MBNL1-CUG inh: inconclusive; GRP78 ERSR act: inactive

Results for CN1C(=O)C2(N=c3ccccc3=N2)c2ccccc21 ?
TDP43 rescue: 11.2µM; FUS yeast rescue: inactive; Abeta yeast res: inactive; aSyn yeast inh: inactive; MBNL1-CUG inh: inactive; GRP78 ERSR act: inactive

What do the screens show for `S=c1[nH]nc(-c2ccc(Cl)cc2)n1-c1ccc(Cl)cc1`?
TDP43 rescue: inactive; FUS yeast rescue: inactive; Abeta yeast res: 10µM; aSyn yeast inh: inactive; MBNL1-CUG inh: inactive; GRP78 ERSR act: inactive

Bioassay records as filed in PubChem BioAssay.
